We go through 10 molecules from the supplement of paper PMC4022240.

What all share (test): peptide microarray binding signal (635 nm), min-max normalized on array (fraction of array maximum); higher = stronger binding
Holding throughout (details): peptide region: H3 1-13

Test [1] concerns the target T1, HaloTag-ATRX ADD domain (163-292).
T1 chain: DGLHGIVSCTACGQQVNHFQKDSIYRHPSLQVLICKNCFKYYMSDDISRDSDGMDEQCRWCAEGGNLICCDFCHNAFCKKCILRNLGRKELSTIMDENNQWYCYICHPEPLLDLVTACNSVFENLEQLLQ
As to the method:
(§1)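 Histone 13-mer peptides were synthesized as cellulose conjugates with a C-terminal 20-atom PEG linker and printed in triplicate on nitrocellulose. The sequence given is the unmodified backbone; PTMs (Kme1/2/3, Kac, Sph/Tph, Rme/Rme2a/Rme2s, Rcit) are listed in the label and the 'peptide modifications' condition. Slides were probed at 4 °C for 1 h with biotin-labelled (HQ)5-HaloTag reader fusions (ATRX-ADD, ING2-PHD) then streptavidin-Alexa647, or with rabbit histone antibodies then anti-rabbit Alexa647. The mean 635 nm signal of the triplicate spots was scaled 0-1 between the lowest and highest values on each array.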

For test [2], the target named is HaloTag-ING2 PHD (mouse Ing2 200-280). As for the experimental part: as §1
Test [3] has as its target anti-H3K4me3 antibody ab8580. As to the method:
as §1

In test [4] the target is anti-H3K9me3 antibody ab8898. As to the method:
as §1

Setting [5] is: peptide modifications: H3R2me2s H3K9me2, binder concentration: 1:2,000 dilution.
The mark [6] stands for this setting: peptide modifications: H3R2me2s H3K9me2, binder concentration: 1:10,000 dilution.
Setting [7] is: peptide modifications: H3R2me2s, binder concentration: 1:2,000 dilution.
[8] abbreviates: peptide modifications: H3R2me2s, binder concentration: 1:10,000 dilution.
Where [9] appears, read: peptide modifications: H3R8cit H3K9me1, binder concentration: 1:2,000 dilution.
Setting [10] is: peptide modifications: H3R8cit H3K9me1, binder concentration: 1:10,000 dilution.
Where [11] appears, read: peptide modifications: H3R2me2a H3K9me1, binder concentration: 1:2,000 dilution.
[12] abbreviates: peptide modifications: H3R2me2a H3K9me1, binder concentration: 1:10,000 dilution.
[13] abbreviates: peptide modifications: H3R2me2s H3K9ac, binder concentration: 1:2,000 dilution.
[14] abbreviates: peptide modifications: H3R2me2s H3K9ac, binder concentration: 1:10,000 dilution.
Where [15] appears, read: peptide modifications: H3R2me2a H3K9me3, binder concentration: 1:2,000 dilution.
The mark [16] stands for this setting: peptide modifications: H3R2me2a H3K9me3, binder concentration: 1:10,000 dilution.
Setting [17] is: peptide modifications: H3R2me2a H3T6ph, binder concentration: 1:2,000 dilution.
The mark [18] stands for this setting: peptide modifications: H3R2me2a H3T6ph, binder concentration: 1:10,000 dilution.
The mark [19] stands for this setting: peptide modifications: H3R2me2s H3K4me3, binder concentration: 1:2,000 dilution.
Where [20] appears, read: peptide modifications: H3R2me2s H3K4me3, binder concentration: 1:10,000 dilution.
[21] abbreviates: peptide modifications: H3R2me2s H3K9me3, binder concentration: 1:2,000 dilution.
Where [22] appears, read: peptide modifications: H3R2me2s H3K9me3, binder concentration: 1:10,000 dilution.
Setting [23] is: peptide modifications: H3R2me2a H3T3ph, binder concentration: 1:2,000 dilution.
Where [24] appears, read: peptide modifications: H3R2me2a H3T3ph, binder concentration: 1:10,000 dilution.

± gives the standard deviation.

Consider ARTKQTARKSTGG [H3 1-13 A Rme2s T K Q T A R Kme2 S T G G], for which the “peptide microarray binding signal” value was determined as 0.0159 ± 0.001 in test [1] (peptide modifications: H3R2me2s H3K9me2, binder concentration: 50 nM); 0.0381 ± 0.00096 in test [1] (peptide modifications: H3R2me2s H3K9me2, binder concentration: 500 nM); 0.0245 ± 0.00098 in test [2] (peptide modifications: H3R2me2s H3K9me2, binder concentration: 10 nM); 0.0463 ± 0.005 in test [2] (peptide modifications: H3R2me2s H3K9me2, binder concentration: 100 nM); 0.0401 ± 0.0015 in test [3] (setting [5]); 0.0397 ± 0.0042 in test [3] (setting [6]). Further, the “peptide microarray binding signal” value in test [4] (setting [5]) came to 0.0557 ± 0.0055; in test [4] (setting [6]) it was 0.0282 ± 0.0014.
Consider ARTKQTARKSTGG [H3 1-13 A Rme2s T K Q T A R K S T G G], for which the “peptide microarray binding signal” value in test [1] (peptide modifications: H3R2me2s, binder concentration: 50 nM) was found to be 0.00815 ± 0.00015; in test [1] (peptide modifications: H3R2me2s, binder concentration: 500 nM), 0.0158 ± 0.0003; in test [2] (peptide modifications: H3R2me2s, binder concentration: 10 nM), 0.00424 ± 0.00023; in test [2] (peptide modifications: H3R2me2s, binder concentration: 100 nM) it was 0.0168 ± 0.003; in test [3] (setting [7]), 0.00153 ± 0.0002; in test [3] (setting [8]), 0.000799 ± 8.3e-06. Moreover, the “peptide microarray binding signal” value is 0.00178 ± 0.00012 in test [4] (setting [7]) and 0.00075 ± 1.6e-05 in test [4] (setting [8]).
In the case of ARTKQTARKSTGG [H3 1-13 A R T K Q T A Rcit Kme S T G G], the “peptide microarray binding signal” value was found to be 0.0302 ± 0.0019 in test [1] (peptide modifications: H3R8cit H3K9me1, binder concentration: 50 nM); 0.0745 ± 0.02 in test [1] (peptide modifications: H3R8cit H3K9me1, binder concentration: 500 nM); 0.0223 ± 0.002 in test [2] (peptide modifications: H3R8cit H3K9me1, binder concentration: 10 nM); 0.0394 ± 0.013 in test [2] (peptide modifications: H3R8cit H3K9me1, binder concentration: 100 nM); 0.00313 ± 0.00015 in test [3] (setting [9]); 0.00217 ± 9.9e-05 in test [3] (setting [10]). Also, the entries for the “peptide microarray binding signal” value in test [4] (setting [9]) and in test [4] (setting [10]) were 0.00225 ± 0.00023 and 0.00185 ± 5.2e-05, respectively.
In the case of ARTKQTARKSTGG [H3 1-13 A Rme2a T K Q T A R Kme S T G G], the “peptide microarray binding signal” value in test [1] (peptide modifications: H3R2me2a H3K9me1, binder concentration: 50 nM) amounted to 0.0646 ± 0.0083; in test [1] (peptide modifications: H3R2me2a H3K9me1, binder concentration: 500 nM) it was 0.138 ± 0.008; in test [2] (peptide modifications: H3R2me2a H3K9me1, binder concentration: 10 nM), 0.0387 ± 0.0036; in test [2] (peptide modifications: H3R2me2a H3K9me1, binder concentration: 100 nM), 0.0709 ± 0.014; in test [3] (setting [11]), 0.0175 ± 0.0013; in test [3] (setting [12]) it was 0.0118 ± 0.0015. Further, the “peptide microarray binding signal” value in test [4] (setting [11]) came to 0.00838 ± 0.0011; in test [4] (setting [12]) it was 0.00675 ± 0.00044.
With ARTKQTARKSTGG [H3 1-13 A Rme2s T K Q T A R Kac S T G G], the “peptide microarray binding signal” value in test [1] (peptide modifications: H3R2me2s H3K9ac, binder concentration: 50 nM) amounted to 0.0127 ± 0.00045; in test [1] (peptide modifications: H3R2me2s H3K9ac, binder concentration: 500 nM), 0.0427 ± 0.0013; in test [2] (peptide modifications: H3R2me2s H3K9ac, binder concentration: 10 nM), 0.0451 ± 0.0015; in test [2] (peptide modifications: H3R2me2s H3K9ac, binder concentration: 100 nM), 0.0681 ± 0.0061; in test [3] (setting [13]), 0.0383 ± 0.0035; in test [3] (setting [14]) it was 0.0308 ± 0.0052. Further, the “peptide microarray binding signal” value in test [4] (setting [13]) was found to be 0.0163 ± 0.0031; in test [4] (setting [14]) it was 0.00836 ± 0.00038.
In the case of ARTKQTARKSTGG [H3 1-13 A Rme2a T K Q T A R Kme3 S T G G], the “peptide microarray binding signal” value in test [1] (peptide modifications: H3R2me2a H3K9me3, binder concentration: 50 nM) was 0.553 ± 0.21; in test [1] (peptide modifications: H3R2me2a H3K9me3, binder concentration: 500 nM), 0.325 ± 0.0057; in test [2] (peptide modifications: H3R2me2a H3K9me3, binder concentration: 10 nM), 0.0188 ± 0.00063; in test [2] (peptide modifications: H3R2me2a H3K9me3, binder concentration: 100 nM), 0.0327 ± 0.0029; in test [3] (setting [15]), 0.0294 ± 0.003; in test [3] (setting [16]), 0.0254 ± 0.0048. Besides, the “peptide microarray binding signal” value in test [4] (setting [15]) turned out to be 0.328 ± 0.013; in test [4] (setting [16]), 0.254 ± 0.069.
Consider ARTKQTARKSTGG [H3 1-13 A Rme2a T K Q Tph A R K S T G G], for which the “peptide microarray binding signal” value was 0.00602 ± 7.4e-05 in test [1] (peptide modifications: H3R2me2a H3T6ph, binder concentration: 50 nM); 0.015 ± 0.0011 in test [1] (peptide modifications: H3R2me2a H3T6ph, binder concentration: 500 nM); 0.00549 ± 0.00043 in test [2] (peptide modifications: H3R2me2a H3T6ph, binder concentration: 10 nM); 0.00964 ± 0.0013 in test [2] (peptide modifications: H3R2me2a H3T6ph, binder concentration: 100 nM); 0.00198 ± 0.00026 in test [3] (setting [17]); 0.0032 ± 0.00025 in test [3] (setting [18]). Moreover, the “peptide microarray binding signal” value was found to be 0.00112 ± 3.5e-05 in test [4] (setting [17]) and 0.000923 ± 1.9e-05 in test [4] (setting [18]).
Consider ARTKQTARKSTGG [H3 1-13 A Rme2s T Kme3 Q T A R K S T G G], for which the “peptide microarray binding signal” value in test [1] (peptide modifications: H3R2me2s H3K4me3, binder concentration: 50 nM) is 0.00893 ± 9.3e-05; in test [1] (peptide modifications: H3R2me2s H3K4me3, binder concentration: 500 nM), 0.0273 ± 0.0066; in test [2] (peptide modifications: H3R2me2s H3K4me3, binder concentration: 10 nM), 0.0555 ± 0.0092; in test [2] (peptide modifications: H3R2me2s H3K4me3, binder concentration: 100 nM), 0.0641 ± 0.027; in test [3] (setting [19]) it was 0.674 ± 0.053; in test [3] (setting [20]), 0.326 ± 0.034. The “peptide microarray binding signal” value in test [4] (setting [19]) was found to be 0.228 ± 0.057; in test [4] (setting [20]), 0.113 ± 0.034.
Regarding ARTKQTARKSTGG [H3 1-13 A Rme2s T K Q T A R Kme3 S T G G], the “peptide microarray binding signal” value is 0.172 ± 0.02 in test [1] (peptide modifications: H3R2me2s H3K9me3, binder concentration: 50 nM); 0.303 ± 0.03 in test [1] (peptide modifications: H3R2me2s H3K9me3, binder concentration: 500 nM); 0.0377 ± 0.0039 in test [2] (peptide modifications: H3R2me2s H3K9me3, binder concentration: 10 nM); 0.0559 ± 0.0018 in test [2] (peptide modifications: H3R2me2s H3K9me3, binder concentration: 100 nM); 0.211 ± 0.015 in test [3] (setting [21]); 0.14 ± 0.0028 in test [3] (setting [22]). For the same molecule, the figures for the “peptide microarray binding signal” value in test [4] (setting [21]) and in test [4] (setting [22]) were 0.81 ± 0.03 and 0.561 ± 0.017, respectively.
For the molecule ARTKQTARKSTGG [H3 1-13 A Rme2a Tph K Q T A R K S T G G], the “peptide microarray binding signal” value in test [1] (peptide modifications: H3R2me2a H3T3ph, binder concentration: 50 nM) came out at 0.00567 ± 0.00034; in test [1] (peptide modifications: H3R2me2a H3T3ph, binder concentration: 500 nM), 0.0135 ± 0.00068; in test [2] (peptide modifications: H3R2me2a H3T3ph, binder concentration: 10 nM) it was 0.00501 ± 0.00013; in test [2] (peptide modifications: H3R2me2a H3T3ph, binder concentration: 100 nM), 0.00737 ± 0.00044; in test [3] (setting [23]), 0.00262 ± 0.00056; in test [3] (setting [24]), 0.00434 ± 0.00077. For the same molecule, the “peptide microarray binding signal” value was found to be 0.000755 ± 0.00011 in test [4] (setting [23]) and 0.000577 ± 6.2e-06 in test [4] (setting [24]).
